{
  "source": "PubChem BioAssay (EPA / NIEHS)",
  "note": "Where “and” joins values, the source holds several entries; their conditions need not be identical. Equal entries are not always repeated. Some compounds were tested as several samples or in several runs, with calls that do not always agree. Calls of active or inactive are those of the source. The calls were made as follows: active = hit-call score of the fitted dose curve at least 0.9, where 1 is the maximum; inactive = score below 0.9.",
  "data": [
    {"read-out": "Monocyte Chemoattractant Protein-1 (MCP1), CCL2 (gene 6347)", "assay": "BSK_BF4T_MCP1: BioMAP Diversity Plus: BF4T Assay for Monocyte Chemoattractant Protein-1 (MCP1) Biomarker Activity (AID 2284259)", "settings": "primary human bronchial epithelial cells with fibroblasts", "experimental": "BSK_BF4T is a cell-based, multiplexed-readout assay that uses bronchial epithelial cells and dermal fibroblasts, a human vascular primary cell, with measurements taken at 24 hours after chemical dosing in a microplate: 96-well plate.BSK_BF4T_MCP1 is an assay component measured in the BSK_BF4T assay. It measures MCP-1 antibody related to regulation of gene expression using ELISA technology.Data from the assay component BSK_BF4T_MCP1 was analyzed at the endpoint, BSK_BF4T_MCP1, in the positive analysis fitting direction relative to DMSO as the negative control and baseline of activity. Using a type of binding reporter, gain or loss-of-signal activity can be used to understand protein changes. To generalize the intended target to other relatable targets, this assay endpoint is annotated to the 'cytokine' intended target family, where the subfamily is 'chemotactic factor'.\nThe levels of cell surface (or secreted, indicated by the prefix \"s\") biomarker endpoints were measured by ELISA. Overt cytotoxicity to cells in confluent adherent cultures (all systems other than the BT system) was assessed by measuring total protein levels using sulforhodamine B (SRB) staining in parallel cultures at the time of biomarker measurements, indicated as SRB endpoints. For proliferation assays for adherent cell types, individual cell types are cultured at sub-confluence and relative cell numbers quantified by SRB staining at time points optimized for each system (48 h: 3C and CASM3C systems; 72 h: BT and HDF3CGF systems; 96 h: SAg system). SRB was performed by staining cells with 0.1% SRB after fixation with 10% TCA and reading wells at 560 nm.Viability and proliferation of PBMC (T cells) was quantified by Alamar Blue reduction for the SAg and BT systems. For PBMC viability (referred to as PBMC Cytotoxicity within the assay endpoint names), cells were plated (75,000/well in a 96-well plate) and then chemical samples added for 1 h before addition of activators, SEB and TSST-1 (20 ng/mL final concentration each). Cells were incubated for 90 h. Then, Alamar Blue (20 uL/well) (Invitrogen, Cat DAL1100) was added for 6 h, and the plates were read with a fluorescence microplate reader at 546/580 nm (excitation/emission). For PBMC proliferation, cells were plated and activated as above but incubated for only 16 h prior to addition of Alamar Blue. Plates were read after 6 h.", "values": [
      {"smiles": "O=P(O)(O)CCC(F)(F)C(F)(F)C(F)(F)C(F)(F)C(F)(F)C(F)(F)F", "outcome": "inactive"},
      {"smiles": "C=CC(=O)OCCC(F)(F)C(F)(F)C(F)(F)C(F)(F)C(F)(F)C(F)(F)C(F)(F)C(F)(F)F", "outcome": "inactive"},
      {"smiles": "O=P(O)(O)CCC(F)(F)C(F)(F)C(F)(F)C(F)(F)C(F)(F)C(F)(F)C(F)(F)C(F)(F)F", "outcome": "inactive"},
      {"smiles": "O=C(O)CCC(F)(F)C(F)(F)C(F)(F)C(F)(F)C(F)(F)F", "outcome": "inactive"},
      {"smiles": "OCC(F)(F)C(F)(F)C(F)(F)C(F)(F)C(F)(F)C(F)(F)C(F)(F)C(F)(F)C(F)(F)C(F)(F)C(F)(F)F", "outcome": "inactive"},
      {"smiles": "O=S(=O)(O)C(F)(F)C(F)(F)C(F)(F)C(F)(F)C(F)(F)C(F)(F)C(F)(F)C(F)(F)C(F)(F)C(F)(F)F", "outcome": "inactive"},
      {"smiles": "CN(Cc1cnc2nc(N)nc(N)c2n1)c1ccc(C(=O)N[C@@H](CCC(=O)O)C(=O)O)cc1", "outcome": "inactive"},
      {"smiles": "O=C(O)C(F)(F)OC(F)(F)C(F)(F)OC(F)(F)C(F)(F)OC(F)(F)C(F)(F)C(F)(F)C(F)(F)F", "AC50": "7.5 µM (active)", "outcome": "inactive"},
      {"smiles": "O=C(O)CCC(F)(F)C(F)(F)C(F)(F)C(F)(F)C(F)(F)C(F)(F)F", "outcome": "inactive"},
      {"smiles": "CN(CCO)S(=O)(=O)C(F)(F)C(F)(F)C(F)(F)C(F)(F)C(F)(F)C(F)(F)C(F)(F)C(F)(F)F", "outcome": "inactive"},
      {"smiles": "O=C(CC(=O)C(F)(F)C(F)(F)C(F)(F)F)c1cccs1", "AC50": "22.9 µM (active) and 10.9 µM (active)"}
    ]}
  ]
}
